# Test results taken from PubChem BioAssay (NCI).
# This is part of a sample that, as a whole, favours compounds with a hit. Of some 83,000 tested, about 20% had one in any assay.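 In brief: 96-well plates, 48 h treatment, single concentration, percent growth endpoint.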 Values without a mark were called inactive. Active and inactive are the calls of the source. Rule for the calls: active = growth percent below 10; inactive = the rest.
# Assays:
# Assay in all cases: NCI-60 one-dose screen, 48 h (100 = growth as untreated, 0 = no growth, -100 = all killed)
# Details in all cases: 10 µM unless noted
# [1] = test system: DU-145 prostate
# [2] = test system: K-562 leukemia
# [3] = test system: MALME-3M melanoma
# [4] = test system: MDA-MB-231 breast
# [5] = test system: RXF 393 renal
# [6] = test system: SF-268 CNS
# [7] = test system: SF-295 CNS
# [8] = test system: SF-539 CNS
# [9] = test system: UACC-257 melanoma
# [10] = test system: M14 melanoma
Structure (SMILES),growth [1],growth [2],growth [3],growth [4],growth [5],growth [6],growth [7],growth [8],growth [9],growth [10]
O=C(NNC(=O)N1c2ccccc2C=Cc2ccccc21)c1ccccc1,107%,101%,117%,111%,106%,98.4%,95.7%,102%,108%,110%
CCN(CC)CCOc1ccc(Cl)c(C)c1,107%,111%,94.4%,104%,104%,98%,118%,108%,99.5%,103%
COc1cccc(/C=C2\Oc3cc(OCCCN4CCCC4)ccc3C2=O)c1,94.7%,-35.5% (active),98.9%,76.7%,81%,88.3%,91.1%,76.1%,102%,65.9%
CCCCC(CC)OC(=O)C(Br)CC (stereo not given),107%,83.8%,99.9%,112%,114%,98.1%,97.5%,98.7%,104%,101%
COc1ccc(C(=O)N2NC(=O)/C(=C/c3ccc(Br)cc3)N=C2c2ccccc2)cc1,102%,81.8%,90.3%,83.3%,99.9%,89.8%,92.7%,76.8%,95.5%,79.2%
c1cc2[nH]ncc2cc1-c1nc2ccc3[nH]ncc3c2c2c1CCC2,54.3%,15.4%,47.3%,70.2%,19.5%,56.2%,80.6%,45%,65.8%,21%
CN(C)c1cccc2c(S(=O)(=O)/N=C(\N)Nc3nc4ccccc4s3)cccc12,96%,21.9%,73.7%,68.3%,54.6%,69.7%,33.6%,52.4%,78.3%,45.3%
Clc1cccc(-c2cc(-c3ccc4c(c3)OCCO4)[nH]n2)c1,38.8% [25 µM],12% [25 µM],35.4% [25 µM],32.4% [25 µM],8.25% [25 µM] (active),53.2% [25 µM],29% [25 µM],33.6% [25 µM],74% [25 µM],25% [25 µM]
O=C(NCCCNc1nccc(-n2ccc3cccnc32)n1)c1c(F)cccc1F,107%,98.7%,106%,95.5%,108%,96.3%,98.4%,97.9%,113%,102%
O=C(Nc1ccc(NCCN2CCOCC2)nc1)c1ccc([N+](=O)[O-])cc1,106%,103%,105%,103%,124%,103%,91.3%,95.6%,93.1%,105%
CCCCNC(=O)Oc1ccc(/C(=C(\C)c2ccccc2)c2ccc(OCCN(CC)CC)cc2)cc1,89.3%,8.28% (active),76.1%,103%,52.8%,68.5%,91.1%,48.3%,19.3%,6.41% (active)
